Screens (PubChem BioAssay)
E-sel TNF inh – TNF alpha driven E-selectin expression inhibition. inhibition, % at 2 µM. 0.71% of 120,000 active. AID 1246. HUVEC TNFa-induced E-selectin immunofluorescence, high content;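 active = inhibition above the batch mean plus 3 SD, and confirmed as a hit on visual image review, cut at about 43% in these data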
Calb biofilm kill – kills Candida albicans biofilms. C. albicans biofilm + clotrimazole, Alamar Blue. AID 834. 0.14% of 85,000 active. inhibition, % at 6 µM;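 active = inhibition above 20%; inactive = inhibition below 20%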;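 note: preformed 24 hr biofilms exposed to compound for 48 hr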
ERb SRC1 inh – ER-beta (human) coactivator binding inhibition | Q92731 | TR-FRET ER-beta LBD / SRC1-Cy5 peptide binding; receptor agonist-loaded with 1 µM estradiol | inhibition, % at 25.6 µM | 1.3% of 86,000 active;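 active = compounds whose percent inhibition of the receptor-coactivator binding signal exceeds about 50% in the single-dose screen, limit read from the data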
Target sequence (Q92731 whole entry, looked up, the tested form may be a part): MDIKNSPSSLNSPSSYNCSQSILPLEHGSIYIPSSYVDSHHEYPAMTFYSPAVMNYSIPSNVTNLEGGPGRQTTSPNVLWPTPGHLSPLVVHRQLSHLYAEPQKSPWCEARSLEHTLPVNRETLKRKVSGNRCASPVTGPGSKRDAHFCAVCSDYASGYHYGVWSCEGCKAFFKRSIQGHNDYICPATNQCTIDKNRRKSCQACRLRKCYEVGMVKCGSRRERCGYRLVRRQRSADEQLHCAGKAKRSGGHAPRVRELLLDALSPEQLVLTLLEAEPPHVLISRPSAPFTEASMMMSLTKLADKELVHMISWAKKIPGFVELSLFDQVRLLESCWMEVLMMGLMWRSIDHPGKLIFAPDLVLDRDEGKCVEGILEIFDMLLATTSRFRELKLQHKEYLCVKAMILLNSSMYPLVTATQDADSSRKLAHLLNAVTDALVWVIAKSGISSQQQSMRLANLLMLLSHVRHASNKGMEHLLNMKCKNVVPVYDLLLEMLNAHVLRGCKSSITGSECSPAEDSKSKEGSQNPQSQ
ERa SRC1 pot – ER-alpha (human) coactivator binding potentiation. coactivator binding (% of control), % at 25.6 µM. P03372. TR-FRET ERalpha-LBD/SRC-Cy5 coactivator binding, 2 h; 100 = basal binding, no effect. 1.3% of 86,000 active; in the data active = activity above about 200%;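 note: binding measured in presence of low estradiol as agonist stimulus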
ERa SRC1 inh – ER-alpha (human) coactivator binding inhibition | P03372 | TR-FRET ER-alpha LBD / SRC-1 peptide, estradiol-bound | inhibition, % at 25.6 µM | 1.7% of 86,000 active | AID 629; in the data active = inhibition above about 50%
F-actin modifier – cytoskeleton assembly modification. 0.18% of 91,000 active. inhibition, % at 2 µM. HUVEC TNFa F-actin phalloidin imaging, high content;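 active = inhibition above the batch mean plus 3 SD and confirmed as a hit by visual image inspection, cut at about 30% in these data, passing the limit was not always enough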
Each line names hits and unclear results; the compound was inactive in the other large screens; [ ] = another dose, or the depositor's remark. This is a sample that favours compounds with a hit; in the whole collection about 2.9% have one here.

Cc1ccc(NS(=O)(=O)c2cc(C(=O)NCCSc3ccc(C)cc3)ccc2C)cc1	none (no result: Calb biofilm kill, ERb SRC1 inh, ERa SRC1 pot, ERa SRC1 inh)
CCOc1ccc(Cn2c(O)cc(=O)[nH]c2=O)cc1	none
COc1ccc(Br)cc1CNC(=O)C1CCCN(c2nc3ccccc3o2)C1 (stereo not given)	ERa SRC1 inh 64.3 (no result: E-sel TNF inh)
Cc1cc2cc(CNS(=O)(=O)c3ccc4ccccc4c3)ccc2n1C	ERa SRC1 pot 651[fluorescence artefact?] (no result: E-sel TNF inh)
CCOc1cccc(C(=O)Nc2cccc(-c3nnc(-c4ccccc4)o3)c2)c1	none
CC1=C(C#N)C(Nc2ccc(C)cn2)(C(F)(F)F)C(=O)N1 (stereo not given)	ERa SRC1 pot 228[fluorescence artefact?]
COc1ccc(OC)c(C2/C(=C(/O)c3ccc(C)cc3)C(=O)C(=O)N2Cc2ccco2)c1 (stereo not given)	ERa SRC1 inh 96[fluorescence artefact?] (no result: F-actin modifier)
COc1ccc(CS(=O)c2nc(C)cc(C)c2S(C)(=O)=O)cc1 (stereo not given)	none (no result: Calb biofilm kill, ERb SRC1 inh, ERa SRC1 pot, ERa SRC1 inh, F-actin modifier)
Fc1cccc(CSc2ncnc3c2oc2ccccc23)c1	ERb SRC1 inh 57.2[fluorescence artefact?], ERa SRC1 pot 401.8[fluorescence artefact?]
CN1CCN(C2=C(Cl)C(=O)N(C3CCCCC3)C2=O)CC1	none (no result: E-sel TNF inh)
COc1ccccc1CNC(=O)CSc1nc(N)c(C#N)c(-c2cccs2)c1C#N	none (no result: E-sel TNF inh)
CN1CCCC(OC(=O)c2ccc3c(c2)OCCO3)C1 (stereo not given)	ERb SRC1 inh 60.3
Cn1nnnc1SCC(=O)Nc1cccc([N+](=O)[O-])c1	E-sel TNF inh 76.3 (no result: Calb biofilm kill, ERb SRC1 inh, ERa SRC1 pot, ERa SRC1 inh, F-actin modifier)
COc1ccc(NC(=O)C(Cl)=C(Cl)Cl)cn1	none (no result: Calb biofilm kill, ERb SRC1 inh, ERa SRC1 pot, ERa SRC1 inh, F-actin modifier)
O=C(NC(=S)N(Cc1ccccc1)c1ccccn1)C1CCCCC1	none (no result: Calb biofilm kill, ERb SRC1 inh, ERa SRC1 pot, ERa SRC1 inh, F-actin modifier)
O=[N+]([O-])c1ccc(C(O)C23CN4CN(CN(C4)C2)C3)cc1 (stereo not given)	none (no result: Calb biofilm kill, ERb SRC1 inh, ERa SRC1 pot, ERa SRC1 inh, F-actin modifier)
c1coc(C2Nc3cccc4cccc(c34)N2)c1	ERb SRC1 inh 78[fluorescence artefact?], ERa SRC1 inh 74[fluorescence artefact?] (no result: E-sel TNF inh)
Cn1c(=O)c2c(nc(SCC(=O)c3cccs3)n2Cc2ccc(F)cc2)n(C)c1=O	ERa SRC1 pot active[fluorescence artefact?]
O=c1oc2ccc3ccccc3c2cc1-c1nc2ccccc2o1	ERa SRC1 inh 50.9[fluorescence artefact?]
Cc1cc(C(F)F)n2ncc(C(=O)O)c2n1	none
COC(=O)c1ccc(CSc2nnc(SCc3ccc(C(=O)OC)o3)s2)o1	none
COc1ccc2nc(NC(=O)c3cc(C)oc3C)sc2c1	ERa SRC1 pot 207.7
CCc1ccc(Cn2nnc(C(=O)Nc3ccc(OC)cc3OC)c2N)cc1	none
COc1cccc(-n2c(SCC(=O)N3CCCC3)nc3c([nH]c4ccccc43)c2=O)c1	ERa SRC1 pot 285[fluorescence artefact?] (no result: E-sel TNF inh)
C/C(=N\Nc1cc(Cl)nc(C)n1)c1ccc(C)cc1	none (no result: Calb biofilm kill, ERb SRC1 inh, ERa SRC1 pot, ERa SRC1 inh)
COc1ccc(N(CC(=O)Nc2ccc3c(c2)OCCO3)S(C)(=O)=O)c(OC)c1	none (no result: F-actin modifier)
O=C(Cn1cnc2c(oc3ccccc32)c1=O)c1ccccc1	ERa SRC1 pot 265.9[fluorescence artefact?]
Cc1nc(SCC(=O)c2cccs2)c2oc3ccccc3c2n1	none
O=C(Nc1nc(-c2ccncc2)cs1)c1ccco1	ERa SRC1 inh 98.0[fluorescence artefact?] (no result: E-sel TNF inh)
COc1ccc(-c2cc(C(F)(F)F)n3nc(C(=O)Nc4c(C)n(C)n(-c5ccccc5)c4=O)cc3n2)cc1	none (no result: Calb biofilm kill, ERb SRC1 inh, ERa SRC1 pot, ERa SRC1 inh, F-actin modifier)
Cc1ccccc1NC(=O)Cn1cnc2c(oc3ccccc32)c1=O	none
Nc1nc(N2C(=O)C3CC=CCC3C2=O)nn1-c1ccccc1 (stereo not given)	ERa SRC1 inh 57
Brc1ccc2[nH]c3c(N4CCc5ccccc5C4)ncnc3c2c1	ERa SRC1 pot 495[fluorescence artefact?]
Cc1cc(SCC(=O)c2ccc3c(c2)OCO3)nc2ccccc12	ERa SRC1 pot 440.7[fluorescence artefact?]
CSc1ccc(/C=C(/NC(=O)c2ccc(C)cc2)C(=O)Nc2cccc(C)c2)cc1	none (no result: Calb biofilm kill, ERb SRC1 inh, ERa SRC1 pot, ERa SRC1 inh, F-actin modifier)
COc1ccc(N(C(=O)C(C)C)S(=O)(=O)c2ccc3c(c2)n(C)c(=O)n3C)cc1	none
CCOC(=O)c1cnc(SCC(=O)Nc2nnc(CC)s2)nc1N	ERa SRC1 pot 235.2
COC(=O)c1ccccc1NC(=O)CN(c1cc(OC)ccc1OC)S(C)(=O)=O	none
Cn1cccc1C(=O)OCC(=O)Nc1cc(C(C)(C)C)nn1-c1ccccc1	F-actin modifier 72
CCSc1ncnc2c1oc1ccccc12	none
Cc1cc(C)c(C#N)c(=N)o1	E-sel TNF inh 62
Cc1onc(-c2ccccc2)c1C(=O)Nc1nc(-c2cc(F)ccc2F)cs1	ERa SRC1 pot 208[fluorescence artefact?]
O=C1NCCN1CCNS(=O)(=O)c1ccc2ccccc2c1	ERa SRC1 inh 58[fluorescence artefact?]
